# Source: the supplement of paper PMC13172266
# Where a name gives a salt, the structure may show the parent alone.
# Test system: U2932 TK216-resistant clone 3
# Assay: cell proliferation relative to vehicle (% of vehicle); higher = less growth inhibition
# Conditions: 50 nM; 72 h
# In short: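 A targeted inhibitor library of 348 compounds was tested on the ABC-DLBCL line U2932, both parental and two clones made resistant to an ETS-targeting agent by repeated exposure over almost a year. Cells were grown at 37°C and 5% CO2 in medium with 10% FBS, then treated at 500 nM or 50 nM for 72 h. MTT was added for 4 h, stopped with 25% SDS, and absorbance was read on a Cytation 3. Proliferation is reported as percent of proliferating cells relative to vehicle (DMSO).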
row,SMILES,cell proliferation
1,CC(C)N(CCCNC(=O)Nc1ccc(C(C)(C)C)cc1)C[C@H]1O[C@@H](n2cc(Br)c3c(N)ncnc32)[C@H](O)[C@@H]1O,105
2,O=C(O)CC[C@H]1CC[C@@](c2cc(F)ccc2F)(S(=O)(=O)c2ccc(Cl)cc2)CC1,105
3,Clc1ccc(Nc2nnc(Cc3ccncc3)c3ccccc23)cc1 [Vatalanib (PTK787) 2HCl],108
4,C=CCc1ccc(O)c(-c2ccc(O)c(CC=C)c2)c1 [Honokiol],104
5,O=C(O)C(=O)O.[NH-][C@@H]1CCCC[C@H]1[NH-].[Pt+2] [Oxaliplatin],105
6,CN1CCC(CNc2ccc3ncc(-c4cccc(OC(F)(F)F)c4)n3n2)CC1 [SGI-1776 free base],105
7,O=c1ncccn1[C@@H]1O[C@H](CO)[C@@H](O)[C@H]1O [Zebularine],102
8,COc1cc(Nc2ncc(F)c(Nc3ccc4c(n3)N(COP(=O)(O)O)C(=O)C(C)(C)O4)n2)cc(OC)c1OC [Fostamatinib (R788)],97.2
9,Oc1cccc(-c2nc(N3CCOCC3)c3oc4ncccc4c3n2)c1,94.2

# Same assay, conditions: 500 nM; 72 h
row,SMILES,cell proliferation
1,O=C1NC(=O)C(c2ccccc2[N+](=O)[O-])=C1Nc1ccc(O)c(Cl)c1,105
2,C[S+]([O-])c1ccc(-c2nc(-c3ccc(F)cc3)c(-c3ccncc3)[nH]2)cc1 (stereo unspecified),94.4
3,CCC[C@H](Nc1nc(-c2ccc(NC(=O)NCC)c(OC)c2)ncc1C)c1cccnc1 [CYT997 (Lexibulin)],12.1
4,CC1(C)CNc2cc(NC(=O)c3cccnc3NCc3ccncc3)ccc21 [Motesanib Diphosphate (AMG-706)],87.8
5,Cc1nnc(C(C)C)n1C1C[C@H]2CC[C@@H](C1)N2CC[C@H](NC(=O)C1CCC(F)(F)CC1)c1ccccc1 (stereo in doubt) [Maraviroc],101
6,Nc1ccc(C(=O)Nc2cccc(-c3nc(N4CCOCC4)c4oc5ncccc5c4n3)c2)cn1,104
7,CCCC(CCC)C(=O)O [Valproic acid sodium salt (Sodium valproate)],94.2
8,N#Cc1c(Oc2ccc(F)c(NC(=O)Cc3cccc(C(F)(F)F)c3)c2)ccc2nc(NC(=O)C3CC3)sc12,103
9,Oc1ccc(/C=C/c2cc(O)cc(O)c2)cc1 [Resveratrol],106
10,CC1(C)CCC(CN2CCN(c3ccc(C(=O)NS(=O)(=O)c4ccc(NCC5CCOCC5)c([N+](=O)[O-])c4)c(Oc4cnc5[nH]ccc5c4)c3)CC2)=C(c2ccc(Cl)cc2)C1,35.1
11,"CO[C@H]1C[C@@H]2CC[C@@H](C)[C@@](O)(O2)C(=O)C(=O)N2CCCC[C@H]2C(=O)O[C@H]([C@H](C)C[C@@H]2CC[C@@H](OP(C)(C)=O)[C@H](OC)C2)CC(=O)[C@H](C)/C=C(\C)[C@@H](O)[C@@H](OC)C(=O)[C@H](C)C[C@H](C)/C=C/C=C/C=C/1C [Ridaforolimus (Deforolimus, MK-8669)]",58.5
12,CCC(C)(C)C(=O)O[C@H]1C[C@@H](C)C=C2C=C[C@H](C)[C@H](CC[C@@H]3C[C@@H](O)CC(=O)O3)[C@H]21 [Simvastatin],89.1
13,Cc1cc(CS(=O)(=O)c2ccccc2)cc(OCc2ccc(CN3CCC[C@@H]3CO)cc2)c1,97.9
14,Cn1c(Nc2ccc(C(F)(F)F)cc2)nc2cc(Oc3ccnc(-c4ncc(C(F)(F)F)[nH]4)c3)ccc21,96.7
15,"CC[C@H](Nc1ncnc2[nH]cnc12)c1nc2cccc(F)c2c(=O)n1-c1ccccc1 [CAL-101 (Idelalisib, GS-1101)]",99.3
16,"COc1cc(F)c(F)c(Nc2ccc(I)cc2F)c1NS(=O)(=O)C1(C[C@H](O)CO)CC1 [Refametinib (RDEA119, Bay 86-9766)]",97.1
17,CC(=O)Nc1cccc(-n2c(=O)n(C3CC3)c(=O)c3c(Nc4ccc(I)cc4F)n(C)c(=O)c(C)c32)c1,93.7
18,O=C(O)CCNc1cc(N2CCc3ccccc3CC2)nc(-c2ccccn2)n1,102
19,C[C@@H]1CCN(C(=O)CC#N)C[C@@H]1N(C)c1ncnc2[nH]ccc12,98.5
20,COc1ccc(-c2ccc3ncc4c(c3c2)n(-c2ccc(N3CCNCC3)c(C(F)(F)F)c2)c(=O)n4C)cn1,0.399
21,Clc1ccc(C2(c3ccc(-c4cn[nH]c4)cc3)CCNCC2)cc1,73.6
22,O=C(CCCCCCNC(=O)c1cnc(N(c2ccccc2)c2ccccc2)nc1)NO [Rocilinostat (ACY-1215)],96.5
